Experimental data taken from PubChem BioAssay (NCI).
This is part of a sample that, as a whole, favours compounds with a hit. Of some 83,000 tested, about 20% had one in any assay.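 Testing used 96-well plates and a 48-hour single-concentration exposure. Example: -40 means 40% of the starting cells died.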 Values without a mark were called inactive. Activity calls are given as the source filed them. How the source made its calls: active means growth percent below 10; inactive means the rest.

The molecules below were run on NCI-H23 lung (assay: NCI-60 one-dose screen, 48 h (100 = growth as untreated, 0 = no growth, -100 = all killed)). Details: 10 µM unless noted.

| SMILES | growth |
| --- | --- |
| COC(=O)Nc1nc2ccc(S(=O)c3ccccc3)cc2[nH]1 (stereo not drawn) | 64.4% |
| O=C(c1nn(-c2ccccc2)c2c1CC(NCc1ccc(F)cc1)CC2)N1CCCCC1 (stereo not drawn) | 95.3% |
| CC(C)c1ccc(C(=O)Nc2nc3ccc(O)c(CN(C)C)c3s2)cc1 | 88.9% |
| CCCNC(=O)Nc1ccc2cc3ccc(NC(=O)NCCC)cc3nc2c1 | 86.4% |
| N=C(N)c1ccc(-c2ccc(-c3ccc(Cl)c(Cl)c3)s2)nc1 | 67.6% |
| CNc1nnc2n(-c3ccccc3)c(=O)c3cnn(-c4ccccc4)c3n12 | 95.8% |
| COc1cc(OC)c(/C=C/C(=O)c2c(OC)cccc2OC)c(OC)c1 | -22% (active) |
| Cn1c(I)c(C#CCO[Si](C)(C)C(C)(C)C)c(=O)[nH]c1=O | 96.4% |
| CC1CCN(CCOc2ccc(CNc3ccc4nc(CCC5CCCCC5)[nH]c4c3)cc2)CC1 | 71.7% |
| Cc1cn(-c2cc(NC(=O)c3cccc(C#Cc4cccc5[nH]nc(N)c45)c3)cc(C(F)(F)F)c2)cn1 | 37.1% |
| CC1CN(S(=O)(=O)c2oc(-c3ccc(Cl)cc3)nc2C#N)CC(C)O1 (stereo not drawn) | 77.8% |
| N=C(N)c1ccc(-c2ccc(-c3ccccc3)o2)cc1 | 3.73% (active) |
| CCCCCCC12CCC(=O)N1CCc1cncn12 (stereo not drawn) | 108% |
| CCCCCCCCCCCCCCCCCCOc1ccccc1CC(=O)OCC[N+](C)(C)C | 40.2% |
| O=C(CN1CCOCC1)Nc1nc(-c2cc3ccccc3oc2=O)cs1 | 111% |
| O=c1[nH]c(-c2ccccc2)nc2sc3cc(O)ccc3c12 | 84.6% |
| Cc1cc(C(=O)O)c(C)n1-c1cccc(C(=O)O)c1 | 78.7% |
| COc1ccc(C/C(C)=C(/c2ccc(OCCN(C)C)cc2)c2ccc(OC(=O)NCc3ccccc3)cc2)cc1 | 83.1% |
| O=S(=O)(Nc1ccc(F)cc1F)c1ccc(-c2cnc(C3CC3)o2)cc1 | 38% |
| Cc1ccc(NC(=O)Cn2cc(CN3CCN(c4ccnc5cc(Cl)ccc45)CC3)nn2)cc1 | 90% |

| SMILES | growth |
| --- | --- |
| Cc1cc(=O)oc2cc(OCc3nn4c(Nc5nc6ccccc6s5)c(-c5ccccc5)nc4s3)ccc12 | 83.3% |
| OB1OCc2cc(/C=C/c3cccc(C(F)(F)F)c3)ccc21 | 21.6% |
| CC1(C)CC(=O)C2=C(C1)N(c1ccc(OC(F)(F)F)cc1)C(N)=C(C#N)C2c1ccc(Br)cc1F (stereo not drawn) | 75.8% |
| C=C1CC[C@@H]2[C@](C)(COC(C)=O)[C@H](OC(C)=O)CC[C@@]2(C)[C@@H]1CC(Nc1ccc(S(=O)(=O)Nc2ncccn2)cc1)C1=CCOC1=O (stereo partly drawn) | 29.6% |
| COCCOc1cc2ncnc(N3CCN(c4ncc(S(=O)(=O)N5CCCCC5)cn4)CC3)c2cc1OCCOC | 91.5% |
| COC(=O)[C@]1(C)CCC[C@]2(C)[C@H]3C[C@H]4C(C(C)C)=C[C@]3(CC[C@H]21)[C@@H]1C(=O)CC[C@H](OCCC#N)[C@@H]14 | 84.7% |
| O=C1c2c(c3c4ccccc4[nH]c3c3ccc4ccccc4c23)C(=O)N1CCN1CCNCC1 | 72.4% |
| COC(=O)c1nc(-c2ccc(C)cc2)oc1S(=O)(=O)c1cccc(OC)c1 | 92.6% |
| COc1ccc2c(c1)CC[C@H](O)/C2=C/c1cc(OC)c(OC)c(OC)c1 | 30.3% |
| C=CC[Se]C(=O)Cc1c(C)n(C(=O)c2ccc(Cl)cc2)c2ccc(OC)cc12 | -18.2% (active) |
| Cc1ccc(C)n1-c1ccccc1-n1c(C)ccc1C | 107% |
| O=C(NNC(=O)c1ccc(NC(=O)c2ccccn2)cc1)Nc1ccc([N+](=O)[O-])cc1 | 106% |
| CCCCCCCCCCCCCCCCOCCCOP(=O)(O)C1CCCN(O)C1=O (stereo not drawn) | 18.5% |
| Cc1[nH]c(C(=O)Nc2ccccc2OC2CCNCC2)c(Cl)c1Cl | 42.8% |
| c1csc(-c2ccc(CNc3c4ccccc4nc4ccccc34)cc2)c1 | 38.2% |
| O=C1/C(=C/c2ccccc2O)CC/C1=C\c1ccccc1O | 59.8% |
| CN(C)S(=O)(=O)c1cccc(C(=O)Nc2nc(-c3ccc(F)c(F)c3)cs2)c1 | 45.7% |
| COc1ccc(C/C(C)=C(\c2ccc(Cl)cc2)c2ccc(OCCN3CCCCC3)cc2)cc1 | 91.9% |
| N#Cc1c(-c2ccc(Cl)cc2)nc(NN2C(=O)c3ccccc3C2=O)nc1N1CCOCC1 | 97.2% |

What follows are molecules tested on NCI-H226 lung in the same assay as above. Details: 10 µM unless noted.

| SMILES | growth |
| --- | --- |
| COC(=O)Nc1nc2ccc(S(=O)c3ccccc3)cc2[nH]1 (stereo not drawn) | 92.9% |
| O=C(c1nn(-c2ccccc2)c2c1CC(NCc1ccc(F)cc1)CC2)N1CCCCC1 (stereo not drawn) | 103% |
| CC(C)c1ccc(C(=O)Nc2nc3ccc(O)c(CN(C)C)c3s2)cc1 | 97.1% |
| CCCNC(=O)Nc1ccc2cc3ccc(NC(=O)NCCC)cc3nc2c1 | 90.7% |
| N=C(N)c1ccc(-c2ccc(-c3ccc(Cl)c(Cl)c3)s2)nc1 | 86.9% |
| CNc1nnc2n(-c3ccccc3)c(=O)c3cnn(-c4ccccc4)c3n12 | 93.6% |
| COc1cc(OC)c(/C=C/C(=O)c2c(OC)cccc2OC)c(OC)c1 | 47.3% |
| Cn1c(I)c(C#CCO[Si](C)(C)C(C)(C)C)c(=O)[nH]c1=O | 108% |
| CC1CCN(CCOc2ccc(CNc3ccc4nc(CCC5CCCCC5)[nH]c4c3)cc2)CC1 | 30.9% |
| Cc1cn(-c2cc(NC(=O)c3cccc(C#Cc4cccc5[nH]nc(N)c45)c3)cc(C(F)(F)F)c2)cn1 | 22.1% |
| CC1CN(S(=O)(=O)c2oc(-c3ccc(Cl)cc3)nc2C#N)CC(C)O1 (stereo not drawn) | 87.4% |
| N=C(N)c1ccc(-c2ccc(-c3ccccc3)o2)cc1 | -26.4% (active) |
| CCCCCCC12CCC(=O)N1CCc1cncn12 (stereo not drawn) | 99.8% |
| CCCCCCCCCCCCCCCCCCOc1ccccc1CC(=O)OCC[N+](C)(C)C | 28.7% |
| O=C(CN1CCOCC1)Nc1nc(-c2cc3ccccc3oc2=O)cs1 | 88.2% |
| O=c1[nH]c(-c2ccccc2)nc2sc3cc(O)ccc3c12 | 79.6% |
| Cc1cc(C(=O)O)c(C)n1-c1cccc(C(=O)O)c1 | 100% |
| COc1ccc(C/C(C)=C(/c2ccc(OCCN(C)C)cc2)c2ccc(OC(=O)NCc3ccccc3)cc2)cc1 | 97.7% |
| O=S(=O)(Nc1ccc(F)cc1F)c1ccc(-c2cnc(C3CC3)o2)cc1 | 64.3% |
| Cc1ccc(NC(=O)Cn2cc(CN3CCN(c4ccnc5cc(Cl)ccc45)CC3)nn2)cc1 | 84.9% |

| SMILES | growth |
| --- | --- |
| Cc1cc(=O)oc2cc(OCc3nn4c(Nc5nc6ccccc6s5)c(-c5ccccc5)nc4s3)ccc12 | 92.2% |
| OB1OCc2cc(/C=C/c3cccc(C(F)(F)F)c3)ccc21 | -10.2% (active) |
| CC1(C)CC(=O)C2=C(C1)N(c1ccc(OC(F)(F)F)cc1)C(N)=C(C#N)C2c1ccc(Br)cc1F (stereo not drawn) | 33.1% |
| C=C1CC[C@@H]2[C@](C)(COC(C)=O)[C@H](OC(C)=O)CC[C@@]2(C)[C@@H]1CC(Nc1ccc(S(=O)(=O)Nc2ncccn2)cc1)C1=CCOC1=O (stereo partly drawn) | -16.6% (active) |
| COCCOc1cc2ncnc(N3CCN(c4ncc(S(=O)(=O)N5CCCCC5)cn4)CC3)c2cc1OCCOC | 97.2% |
| COC(=O)[C@]1(C)CCC[C@]2(C)[C@H]3C[C@H]4C(C(C)C)=C[C@]3(CC[C@H]21)[C@@H]1C(=O)CC[C@H](OCCC#N)[C@@H]14 | 74.3% |
| O=C1c2c(c3c4ccccc4[nH]c3c3ccc4ccccc4c23)C(=O)N1CCN1CCNCC1 | 76% |
| COC(=O)c1nc(-c2ccc(C)cc2)oc1S(=O)(=O)c1cccc(OC)c1 | 87% |
| COc1ccc2c(c1)CC[C@H](O)/C2=C/c1cc(OC)c(OC)c(OC)c1 | 40.8% |
| C=CC[Se]C(=O)Cc1c(C)n(C(=O)c2ccc(Cl)cc2)c2ccc(OC)cc12 | -20.5% (active) |
| Cc1ccc(C)n1-c1ccccc1-n1c(C)ccc1C | 97.8% |
| O=C(NNC(=O)c1ccc(NC(=O)c2ccccn2)cc1)Nc1ccc([N+](=O)[O-])cc1 | 94.2% |
| CCCCCCCCCCCCCCCCOCCCOP(=O)(O)C1CCCN(O)C1=O (stereo not drawn) | -21.9% (active) |
| Cc1[nH]c(C(=O)Nc2ccccc2OC2CCNCC2)c(Cl)c1Cl | 98.6% |
| c1csc(-c2ccc(CNc3c4ccccc4nc4ccccc34)cc2)c1 | 69% |
| O=C1/C(=C/c2ccccc2O)CC/C1=C\c1ccccc1O | 82.9% |
| CN(C)S(=O)(=O)c1cccc(C(=O)Nc2nc(-c3ccc(F)c(F)c3)cs2)c1 | 46.7% |
| COc1ccc(C/C(C)=C(\c2ccc(Cl)cc2)c2ccc(OCCN3CCCCC3)cc2)cc1 | 86.5% |
| N#Cc1c(-c2ccc(Cl)cc2)nc(NN2C(=O)c3ccccc3C2=O)nc1N1CCOCC1 | 99.9% |
